Rows were chosen to be rich in hits. Some 10% of all compounds tested hit in one or more screens of this group.
PNC inhibitor: High Content Assay for Compounds that inhibit the Assembly of the Perinucleolar Compartment | PC3M PTB-GFP, PNC prevalence imaging, 16 h; stronger effect = lower value | activity change (PNC), negative = inhibition, % at 10 µM | actives 3.1% (n = 140,000);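 active = readout at or below -70, meaning at least 70% loss of cells showing the perinucleolar compartment, a nuclear body marking cancer cells; inconclusive = readout between -30 and a set limit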;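 also: plate controls were DMSO wells for no effect and camptothecin positive control wells for full effect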
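PC3M cells stably expressing PTB-GFP, 750–1000 cells/well, treated 16 h at 37 °C with compound (23 nl of library stock), in duplicate. After paraformaldehyde fixation and Hoechst stain, imaged at 20x; PNC prevalence scored by image analysis.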
Lamin A splicing: qHTS Assay for Modulators of Lamin A Splicing. HeLa LMNA splicing GFP/RFP minigene ratio, 48 h. Potency, µM (highest dose often 46.1 µM), without a hit: top-dose ratio change, negative = inhibition, hits mostly inhibitors. actives 0.01% (n = 200,000); active = well fitted inhibition curve with a large enough effect in the signal ratio, with a control signal flat, not every such curve was filed as active; inconclusive = small, poorly fitted or top-dose-only effect, or effect the other way, or a change in a side signal; the % refers to the signal ratio; also: potency is read from the fitted curve at half-maximal effect
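Read-out is the ratio of GFP to DsRed2 object intensity, acquired by 488 nm laser-scanning cytometry on HeLa lamin A-EGFP minigene reporter cells. Compound incubation 48 hrs at 37 °C in Opti-MEM with 2% FBS; DMSO 0.5% final.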
HPGD block: qHTS Assay for Inhibitors of HPGD (15-Hydroxyprostaglandin Dehydrogenase); 15-hydroxyprostaglandin dehydrogenase [NAD(+)] (Homo sapiens), P15428; purified HPGD, NADH fluorescence kinetic, PGE2 substrate; Potency, µM, for the others: top-dose activity change, negative = inhibition, usual class: inhibitors; actives 4.3% (n = 150,000); also: potency is read from the fitted curve at half-maximal effect
Target sequence (P15428 whole entry, looked up): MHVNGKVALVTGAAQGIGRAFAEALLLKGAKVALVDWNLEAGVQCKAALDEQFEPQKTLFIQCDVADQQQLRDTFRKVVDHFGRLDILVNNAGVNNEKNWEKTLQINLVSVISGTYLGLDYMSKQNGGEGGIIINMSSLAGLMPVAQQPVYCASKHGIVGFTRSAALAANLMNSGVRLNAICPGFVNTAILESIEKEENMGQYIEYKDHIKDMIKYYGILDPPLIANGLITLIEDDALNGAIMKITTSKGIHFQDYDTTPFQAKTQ
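NADH formation kinetics: reaction with 30 uM PGE2 and 1 mM NAD+ (final), 20 nM enzyme, Tris-HCl pH 8 with Tween 20, after 15 min compound preincubation at room temperature. Fluorescence change, last versus first of five reads.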
ALDH1A1 block: qHTS Assay for Inhibitors of Aldehyde Dehydrogenase 1 (ALDH1A1). Purified ALDH1A1, NADH fluorescence, propionaldehyde substrate. Potency, µM (highest dose often 75.3 µM), inactives show at the top dose activity, negative = inhibition, hits mostly inhibitors. actives 7.3% (n = 220,000). AID 1030, 2008;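 also: potency is read from the fitted curve at half-maximal effect; plate controls were no enzyme wells and a reference inhibitor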
Luc counter: Counterscreen for Luciferase (Kinase-Glo TM) Inhibition; Luciferin 4-monooxygenase (Photuris pensylvanica), Q27757; actives 0.28% (n = 200,000); Kinase-Glo luciferase, ATP luminescence, 8 min; Potency, µM (top dose mostly 38.3 µM), for inactives: top-dose activity change, negative = inhibition, most hits filed as inhibitors; active = well fitted inhibition curve with a large enough effect; inconclusive = small, poorly fitted or top-dose-only effect; also: potency is read from the fitted curve at half-maximal effect; nearly all actives have a fitted effect of over 60% in size
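Kinase-Glo luciferase light output from ATP and luciferin was measured with 10 uM ATP, within the enzyme's linear range. Buffer: 50 mM imidazole pH 7.2, 50 mM KCl, 7 mM MgCl2, 0.01% Tween 20, 0.05% BSA; luminescence read after 8 min at ambient temperature.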
* = called active by the depositor; ? = inconclusive; . = no result shown; [ ] = another dose, or the depositor's remark. Unless noted, calls follow the shape of the dose curve; as a rule, active = well fitted inhibition curve with a large enough effect (not every such curve was filed as active); inconclusive = small, poorly fitted or top-dose-only effect, or another doubt; inactive = no such curve, though single readings can be large or run the other way. Unless noted, % is scaled to controls: 0 for no effect and ±100 for the full control effect.

SMILES	PNC inhibitor	Lamin A splicing	HPGD block	ALDH1A1 block	Luc counter
N#Cc1cccc(NC(=O)N2CC[C@@]3(CCCN(C(=O)c4csnn4)C3)C2)c1	.	.	-11%	8%	-3%
COCCCNCC#CCOc1ccc(OC)cc1	.	?	.	8.9µM*	2%
O=C(/C=C/c1cccc(F)c1)c1ccc(N2CCOCC2)cc1	.	.	.	13µM*	.
COc1ccc(-c2cc(C(=O)N3CCN(Cc4ccccc4)CC3)no2)cc1OC	?	-12%	-29%	?	0%
CNC(=O)C1CCC(Cn2c(=O)c3sccc3n(CC(=O)Nc3ccc(C)c(C)c3)c2=O)CC1 (stereo not drawn)	.	-11%[46 µM]	.	.	.
CCC(=O)Nc1ncc2c(n1)CC(c1ccco1)CC2=O (stereo not drawn)	?	-8%	0%	?	-3%
OC[C@H]1O[C@@H](n2cnc3cncnc32)[C@H](O)[C@@H]1O	.	?	-12%	-3%	1%
O=C(O)[C@@H]1CN[C@@H](C(=O)O)C1	.	.	.	8%	.
CC(=O)c1cccc(NC(=S)NC(=O)c2cccc(C)c2)c1	-1	?	22µM*	?	-3%
c1ccc2c(c1)OCC(c1nnc3sc(-c4ccc5c(c4)OCO5)nn13)O2 (stereo not drawn)	32	?	?	?	-3%
CCOC(=O)C1=C(c2ccccc2)NC(SCC(=O)NC2CCCCC2)=C(C#N)C1c1ccco1 (stereo not drawn)	30	4%	-28%	18µM*	0%
O=c1c2ccccc2sn1-c1ccc(S(=O)(=O)N2CCCC2)cc1	-2	-2%	0.71µM*	0.89µM*	-3%
O=C(Nc1cccnc1)c1sc2cccc(F)c2c1Cl	.	?	.	?	0%
CCC(CO)NCc1sccc1C (stereo not drawn)	.	17%[46 µM]	.	20µM*	-3%
COc1ccc(C2NC(=S)NC(C)=C2C(=O)Nc2ccccn2)cc1 (stereo not drawn)	.	16%[46 µM]	.	14µM*	-1%
CC(O)/C=C/C1OC(=O)CC1Nc1ccc(C=O)cc1 (stereo not drawn)	.	.	.	0.45µM*	.
CC1CN(C(=O)COC(=O)c2ccc(NC(=O)CC#N)cc2)CC(C)O1 (stereo not drawn)	.	3%[46 µM]	.	6.3µM*	1%
CC(C)Oc1ccc(C(=O)NC2=NCCS2)cc1	.	?	.	20µM*	-5%
CCOC(=O)c1ccc(N2C(=O)C3CC=CCC3C2=O)cc1 (stereo not drawn)	60	-8%	-8%	-3%	-5%
Cc1nc2c(C(=O)NCCCN(CC(C)C)CC(C)C)cnn2c(C)c1Cc1c(F)cccc1Cl	.	-7%[46 µM]	.	.	.
CN(C)S(=O)(=O)c1ccc(C(=O)N2CCCC2c2nc3ccccc3s2)cc1 (stereo not drawn)	?	-4%	1%	11%	3%
O=C(N/N=C/c1coc2ccccc2c1=O)c1ccccc1Br	-21	-3%	-29%	4.5µM*	-2%
CCOC(=O)c1ccc(NC(=O)CC2SCCNC2=O)cc1 (stereo not drawn)	?	?	-4%	13µM*	-3%
CCc1cccc2c1NC(=O)C21N2CCCC2C(C(=O)c2ccc3ccccc3c2)C12C(=O)Nc1ccccc12 (stereo not drawn)	-4	-1%	-7%	20µM*	1%
CCOc1ccc(OCC)c(NC(=O)CSc2nc3c(c(=O)n(C)c(=O)n3C)n2C)c1	57	7%	-8%	-2%	1%
SMILES	PNC inhibitor	Lamin A splicing	HPGD block	ALDH1A1 block	Luc counter
O=C(CC1SC2=NCCN2C1=O)Nc1ccccc1 (stereo not drawn)	46	2%	-17%	1%	-1%
CC(C)NC(=O)CN1CCN(c2ncccn2)CC1	-26	2%	-15%	28µM*	1%
NC(=S)NNc1cccc(Cl)c1	17	8%	-22%	1.6µM*	-4%
CCN(CC#CCC(O)(c1ccccc1)C1CCCC1)C(C)C (stereo not drawn)	-23	3%	-3%	19%	-2%
S=c1[nH]nc(C2CCCCC2)n1Cc1ccccc1	.	?	.	?	-5%
Cc1ccc(NC(=O)CSC2=C(C#N)C(c3ccc4c(c3)OCO4)CC(=O)N2)cc1C (stereo not drawn)	-100*	?	-10%	1%	2%
Cc1ccc(C(c2nnnn2Cc2cccs2)N2CCN(C(=O)c3ccco3)CC2)cc1 (stereo not drawn)	?	-8%	10%	4.5µM*	1%
ClC1(Cl)CC1Cn1c(C2CC2)nc2ccccc21 (stereo not drawn)	.	-1%[46 µM]	.	10µM*	-1%
C=CCn1c(-c2csc(-c3ccccc3)n2)n[nH]c1=S	1	?	?	0.11µM*	-4%
O=C(NCC1CCCO1)c1csc(Nc2cccc3ccccc23)n1 (stereo not drawn)	.	?	.	-9%	13µM*
CC(=O)Nc1ccc(S(=O)(=O)Nc2nc3ccc(C)cc3s2)cc1	?	9%	-21%	-14%	3%
O=C1C=C[C@@H](O)[C@H]2[C@@H]3C(=O)N(c4cccc(Oc5ccccc5)c4)C(=O)[C@@H]3CC[C@H]12	.	.	.	-12%[13.5 µM]	.
COc1ccc2c(c1)O[C@@H](c1cccc(C(F)(F)F)c1)[C@H](OC(=O)NCc1ccc3c(c1)OCO3)C2=O	.	.	-6%	-8%	0%
Cc1ccc(N/N=C2\CC(=O)c3ccccc32)cc1Cl	.	.	.	25µM*	.
Nc1cccn2c(-c3ccc(Cl)c(Cl)c3)cnc12	.	-2%[46 µM]	.	25µM*	-5%
Cc1ccc(-n2cc(C(=O)OCc3ccc(F)c(F)c3)c3ccccc3c2=O)cc1	.	7%[46 µM]	.	.	.
O=c1c2cc(Br)ccc2nc(-c2ccc([N+](=O)[O-])cc2)n1O	.	.	.	-7%	1%
S=c1nc[nH]c2c1[nH]c1ccccc12	?	-3%	25µM*	14µM*	2%
COc1ccc(-c2nc(C)sc2CC(=O)O)cc1	-100*	4%	-17%	4%	-1%
CCOC(=O)c1ccccc1NC(=O)CN(c1ccccc1OC)S(=O)(=O)c1ccc(C)cc1	.	0%[46 µM]	.	.	.
c1ccc(Cc2nnc(-c3ccccc3)o2)cc1	?	19%	7.9µM*	-2%	-6%
O=C(CNCc1cccs1)Nc1ccc(N2CCCCCC2)cc1	.	?	.	22µM*	-2%
O=C(COC(=O)C1CCN(S(=O)(=O)c2cccs2)CC1)c1cc2ccccc2o1	?	4%	?	16µM*	-6%
